From PubChem
Most compounds without a hit are left out; they make up all but 10% or so of the library.
HPGD inh: qHTS Assay for Inhibitors of HPGD (15-Hydroxyprostaglandin Dehydrogenase) | hit rate 4.3% among 150,000 | purified HPGD, NADH fluorescence kinetic, PGE2 substrate | 15-hydroxyprostaglandin dehydrogenase [NAD(+)] (Homo sapiens), P15428 | Potency, µM, without a hit: at the top dose activity change, negative = inhibition, hits mostly inhibitors; note: potency is the fitted concentration of half-maximal effect
Target sequence (P15428 whole entry, looked up): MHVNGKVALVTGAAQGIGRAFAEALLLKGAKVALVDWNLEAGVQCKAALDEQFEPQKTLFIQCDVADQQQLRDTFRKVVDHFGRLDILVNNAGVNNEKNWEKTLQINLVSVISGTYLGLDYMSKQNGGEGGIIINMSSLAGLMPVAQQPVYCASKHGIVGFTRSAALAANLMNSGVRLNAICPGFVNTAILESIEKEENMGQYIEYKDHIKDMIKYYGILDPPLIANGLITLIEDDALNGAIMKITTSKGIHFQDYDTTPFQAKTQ
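NADH formation kinetics: reaction with 30 uM PGE2 and 1 mM NAD+ (final), 20 nM enzyme, Tris-HCl pH 8 with Tween 20, after 15 min compound preincubation at room temperature. Fluorescence change, last versus first of five reads.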
ALDH1A1 block: qHTS Assay for Inhibitors of Aldehyde Dehydrogenase 1 (ALDH1A1); Aldehyde dehydrogenase 1A1 (Homo sapiens), P00352; Purified ALDH1A1, NADH fluorescence, propionaldehyde substrate; Potency, µM (doses to about 75.3 µM), for inactives: at the highest dose activity, negative = inhibition, most hits filed as inhibitors; hit rate 7.3% among 220,000; AID 1030, 2008;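 note: potency is the fitted concentration of half-maximal effect; plate controls were no enzyme wells and a reference inhibitor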
Target sequence (P00352 whole entry, looked up): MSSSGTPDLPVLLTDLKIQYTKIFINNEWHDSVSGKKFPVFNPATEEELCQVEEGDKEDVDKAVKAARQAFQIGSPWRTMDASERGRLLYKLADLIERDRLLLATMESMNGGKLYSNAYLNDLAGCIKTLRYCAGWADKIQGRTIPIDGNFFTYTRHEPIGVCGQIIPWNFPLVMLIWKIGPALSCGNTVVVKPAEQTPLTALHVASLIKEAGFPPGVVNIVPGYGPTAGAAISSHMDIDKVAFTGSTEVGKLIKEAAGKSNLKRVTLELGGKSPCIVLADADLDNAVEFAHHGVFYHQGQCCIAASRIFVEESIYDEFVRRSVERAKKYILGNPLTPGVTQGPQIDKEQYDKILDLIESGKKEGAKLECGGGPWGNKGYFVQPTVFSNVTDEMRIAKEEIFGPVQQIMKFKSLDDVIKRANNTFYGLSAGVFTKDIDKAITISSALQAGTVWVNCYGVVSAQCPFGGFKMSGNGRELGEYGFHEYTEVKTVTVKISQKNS
LMNA splice mod: qHTS Assay for Modulators of Lamin A Splicing; HeLa LMNA splicing GFP/RFP minigene ratio, 48 h; Potency, µM (series often up to 46.1 µM), inactives show top-dose ratio change, negative = inhibition, hits mostly inhibitors; hit rate 0.01% among 200,000; active = well fitted inhibition curve with a large enough effect in the signal ratio, with a control signal flat, not every such curve was filed as active; inconclusive = small, poorly fitted or top-dose-only effect, or effect the other way, or a change in a side signal; the % refers to the signal ratio; note: potency is the fitted concentration of half-maximal effect
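S3 HeLa cells stably expressing lamin A-EGFP splicing minigene plus DsRed2, 600 cells/well, 48 h compound exposure at 37C. Laser-scanning cytometry; analysed as GFP (500-530 nm)/RFP (575-640 nm) total intensity ratio; 0.5% DMSO vehicle.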
PNC inhibitor: High Content Assay for Compounds that inhibit the Assembly of the Perinucleolar Compartment; hit rate 3.1% among 140,000; AID 2417, 2010; activity change (PNC), negative = inhibition, % at 10 µM; PC3M PTB-GFP, PNC prevalence imaging, 16 h; active compounds read low;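 active = readout at or below -70, meaning at least 70% loss of cells showing the perinucleolar compartment, a nuclear body marking cancer cells; inconclusive = readout between -30 and a set limit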;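 note: plate controls were DMSO wells for no effect and camptothecin positive control wells for full effect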
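Read-out is percentage of cells bearing a perinucleolar compartment, from automated 20x imaging of fixed, Hoechst-stained PC3M PTB-GFP cells. Cells were seeded 4 h, then exposed 16 h to compound (23 nl of library stock) in duplicate plates.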
KinaseGlo FLuc: Counterscreen for Luciferase (Kinase-Glo TM) Inhibition. Luciferin 4-monooxygenase (Photuris pensylvanica), Q27757. Kinase-Glo luciferase, ATP luminescence, 8 min. Potency, µM (doses to about 38.3 µM), for the others: top-dose activity change, negative = inhibition, usual class: inhibitors. hit rate 0.28% among 200,000; active = well fitted inhibition curve with a large enough effect; inconclusive = small, poorly fitted or top-dose-only effect; note: potency is the fitted concentration of half-maximal effect; nearly all actives have a fitted effect of over 60% in size
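Compounds were added to a substrate mix at pH 7.2 (50 mM imidazole, 10 uM ATP, within the enzyme's linear range), followed by Kinase-Glo detection reagent; luminescence was measured after 8 minutes at ambient temperature.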
Active calls of the source: *; i = inactive; ? = inconclusive; / = no result shown; [ ] = dose if it differs, or a comment. Unless noted, calls come from the whole dose curve; as a rule, active = well fitted inhibition curve with a large enough effect (not every such curve was filed as active); inconclusive = small, poorly fitted or top-dose-only effect, or another doubt; inactive = no such curve, though single readings can be large or run the other way. Unless noted, % is set by controls: 0 for no effect and ±100 for the full control effect.

SMILES | HPGD inh | ALDH1A1 block | LMNA splice mod | PNC inhibitor | KinaseGlo FLuc
Cc1cc(C)cc(Nc2cc(=O)n(C3CCCCC3)c(=O)[nH]2)c1 | -5% | 0.45µM* | 4% | 1 | 0%
COCCn1c(=O)cnc2cnc(Oc3ccccc3)nc21 | / | ? | 2% | / | /
COC(=O)CCC(=O)Nc1ccc(NC(=O)CCC(=O)OC)cc1 | -15% | 2% | -3% | -7 | 0%
O=[N+]([O-])c1ccc(OC/C=C2\Oc3ccc([N+](=O)[O-])cc3C2N2CCOCC2)cc1 (stereo not drawn) | -7% | 25µM* | -13% | ? | 4%
COc1ccc(C(=O)CSc2ccc(-c3ccco3)nn2)cc1 | -17% | 22µM* | -8% | ? | -1%
CCN(CC)CCCCNC(=O)c1ccc(Cc2nc3ccccc3[nH]2)cc1 | -3% | 0% | / | / | -4%
N/C(=N\OC(=O)CC1CCCCC1)c1cccc([N+](=O)[O-])c1 | -10% | 13µM* | 6% | 16 | 0%
CCCOc1ccc(N2C(=O)CC(NCc3ccncc3)C2=O)cc1 (stereo not drawn) | -7% | -13% | 8% | 32 | 9%
O=C(c1cccc(F)c1)N1CCC2(CC1)CN(C(c1ccccc1)c1ccccc1)C2 | -14% | ? | / | / | -1%
COc1ccc2c(c1)[N+](=O)C(/C(C)=N/NC(N)=S)=C(C)[N+]2=O | -19% | 3.2µM* | / | / | -5%[7.66 µM]
COc1cc(OC)cc(-c2nc3ccccc3c(=O)n2OC(=O)c2ccccc2C)c1 | -9% | -2% | ? | -22 | 0%
Cc1ccc(S(=O)(=O)N(C)C)cc1NC(=S)NNC(=O)C1CC1 | -13% | 4% | -14% | 22 | 1%
Cc1ccc(NC(=O)c2noc(C(C)C)c2[N+](=O)[O-])cc1 | / | 10µM* | 15%[46 µM] | / | -1%
CSC1=C(C#N)C(c2ccccc2C)C(C#N)=C(N)N1 (stereo not drawn) | -20% | 22µM* | 25% | -8 | 2%
CCN1CCCc2cc(CN(CCN3CCOCC3)C(=O)Nc3ccc(C)c(C)c3)ccc21 | -8% | 28µM* | 0% | ? | 1%
Cc1ccc(/C(N)=N/OC(=O)c2ccco2)cc1 | 0% | 9% | -10% | ? | -9%
COc1ccc(CNc2oc(-c3ccccc3)nc2C#N)cc1 | ? | ? | -16% | 25 | 2%
Cc1cc(CNC(=S)Nc2cccc(Cl)c2Cl)nn1C | / | 4% | / | / | 1%
CCCCN1C(=O)C2C3C=CC(C2C1=O)C1C2C(=O)N(CCCC)C(=O)C2C31 (stereo not drawn) | -8% | 6% | -1% | ? | 4%
Cc1cc(NC(=S)N(Cc2ccc(Cl)cc2)Cc2ccc(C(=O)O)cc2)ccc1Cl | / | -5% | 3%[46 µM] | / | 11%
Cc1csc(NC(=O)C2CC(=O)N(Cc3ccco3)C2)n1 (stereo not drawn) | / | 1% | -11%[46 µM] | / | -3%
O=C(NC1CCCCC1)C(=S)N1CCOCC1 | / | 24µM* | / | / | -3%
COC(=O)c1ccc(CNC(=O)c2cc3ccccc3oc2=O)cc1 | / | -6% | 2%[46 µM] | / | -2%
C=CCOC(=O)C1=C(C)NC(=S)NC1c1cccs1 (stereo not drawn) | -7% | 2.2µM* | -1% | -6 | -1%
COc1cccc(/C=N/n2nnc3c(cnn3-c3ccccc3)c2=O)c1 | ? | 0.89µM* | -2% | 84 | -3%
SMILES | HPGD inh | ALDH1A1 block | LMNA splice mod | PNC inhibitor | KinaseGlo FLuc
Cc1nnc(S(=O)(=O)c2ccc(N=Nc3c(N)nc(N)nc3N)cc2)s1 | -2% | -1%[13.5 µM] | / | / | 0%[7.66 µM]
COc1cc(OC)cc(N(C(=O)c2ccco2)C(C(=O)NC2CCCC2)c2ccc(N(C)C)cc2)c1 (stereo not drawn) | 1% | ? | 6% | 6 | -4%
CCCNC(=O)Cn1nc(-c2ccc(OC)cc2)c2cnc3ccc(F)cc3c21 | / | / | -13%[46 µM] | / | /
COc1cccc(CNC(=O)c2ccc(S(=O)(=O)N3CCCC3)cc2)c1 | -5% | 13µM* | 0% | 40 | -3%
Cc1c(C(=O)NCc2ccc(F)cc2)oc2ccc(S(=O)(=O)N3CCCCC3)cc12 | / | / | -3%[46 µM] | / | /
Cc1cccc(NNC(N)=S)c1 | / | 8.9µM* | / | / | 6%
COc1ccc(C(=O)CSc2ccc(-c3ccccc3)nn2)cc1 | ? | 7.9µM* | ? | ? | 6%
CCS(=O)CCSc1nc2ccccc2s1 (stereo not drawn) | 16µM* | ? | 5% | 97 | -1%
Cc1ccc2cc(CN(CC3CCCO3)C(=S)NCc3ccco3)c(=O)[nH]c2c1 (stereo not drawn) | / | 3.5µM* | ? | / | -6%
Cc1ccc(S(=O)(=O)c2cnc(-c3ccccc3)nc2Oc2ccccc2)cc1 | -7% | ? | 1% | 24 | 0%
N/C(=N\OC(=O)c1ccco1)c1ccc(Br)cc1 | -11% | 3.2µM* | ? | -14 | -14%
CN(C)CC(=O)N1c2ccccc2CCc2ccc(NC(=O)c3ccc(N)cc3)cc21 | -13% | ? | -13% | -85* | -4%
N=C1CCCN1CC(=O)c1cccs1 | / | -3% | / | / | 1%
CC1(C)C=Cc2cc3ccc(=O)oc3cc2O1 | i | ? | / | / | -2%
Cc1ccc(CNC(=O)c2ccc3c(=O)[nH]c4c(C(=O)NCC5CCCO5)sc(=S)n4c3c2)cc1 (stereo not drawn) | / | ? | / | / | 0%
O=C(N/C(=C/c1ccco1)C(=O)N1CCCC1)c1cccs1 | -13% | -10% | -18% | -106* | 0%
CN1/C(=C/C=C(C#N)C#N)C=Cc2ccccc21 | / | -2% | ? | / | /
Nc1ccc(-c2cc(N)n(-c3ccccc3)n2)cc1 | -21% | 11µM* | 4% | ? | -28%
COc1ccccc1N1CCN(S(=O)(=O)c2ccc3nc(-c4ccccc4)[nH]c3c2)CC1 | -20% | -3% | ? | -113* | 1%
Cc1cc(NC(=O)CCS(=O)(=O)c2nc(-c3ccccc3)cc(C(F)(F)F)n2)no1 | ? | -1% | ? | 34 | 3%
CCN1C(=O)[C@@H]2[C@H]3C(=CC[C@@H]2C1=O)C1(OCCCO1)[C@H]1O[C@@H]1[C@H]3O | / | 1.8µM* | / | / | /
Cc1cccc(-c2nc3c4ccccc4n(CC(=O)Nc4cc(F)ccc4F)c(=O)n3n2)c1 | / | / | 14%[46 µM] | / | /
O=C(NS(=O)(=O)c1ccc(F)cc1)O[C@@H]1C(=O)c2cc(Br)ccc2O[C@H]1c1ccc2c(c1)OCO2 | -9% | ? | / | / | 0%
CCOc1cc(C(=O)CCC(=O)OCC(=O)Nc2ccc(C)c(S(=O)(=O)N(C)C)c2)ccc1O | / | 28µM* | -1%[46 µM] | / | 0%
O=C(O)[C@H](CCc1ccccc1)N1C(=O)c2ccccc2C1=O | -7% | -10%[13.5 µM] | / | / | -3%[7.66 µM]
SMILES | HPGD inh | ALDH1A1 block | LMNA splice mod | PNC inhibitor | KinaseGlo FLuc
Cc1ccccc1C(=O)N1CCN(c2ncnc3c2cnn3-c2ccccc2)CC1 | -4% | 7.9µM* | ? | -24 | -4%
Cc1ccc(NC(=O)CSc2nccn2C2CCCC2)cc1Cl | / | / | -6%[46 µM] | / | /
CCSc1cnn(-c2ccccc2)c(=O)c1SCC | -21% | ? | 8% | 61 | -1%
CC(C)Cc1ccc(/C=C/C(=O)N2CCOCC2)cc1 | / | -2% | / | / | 0%
CCCOC(=O)c1ccc(Oc2cn[nH]c2-c2ccc(OCC)cc2O)cc1 | -18% | -1% | -9% | -117* | -11%
O=C(NC1CCS(=O)(=O)C1)c1cccc(S(=O)(=O)N2CCCCC2)c1 (stereo not drawn) | 0% | 3% | -3% | ? | 2%
COc1ccc(NCC(=O)N/N=C(\C)c2cc3ccccc3o2)cc1 | / | 25µM* | / | / | -3%
